Results as given in PubChem BioAssay (Tox21).
Records with an inconclusive call do not appear. Activity calls are given as the source filed them. Unless noted, the call rests on the fitted dose curve; in most records, active means well fitted curve in the direction sought with a large enough effect in the repeat runs; inconclusive means weak or mixed curves; inactive means no such curve, though single readings can be large; an effect the other way counts as inactive or inconclusive.

What was measured:
[1] = qHTS assay to identify small molecule agonists of the sonic hedgehog signaling (Shh) pathway (AID 1259368; calls by dose curve;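 further: NIH/3T3-derived 3T3Gli1-Luc cells carrying a stable Gli1-driven firefly luciferase reporter; series mostly up to about 92 µM; nearly all actives have a fitted effect of over 15% in size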)
Procedure, shortened: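 A Gli1 transcriptional response element controlled firefly luciferase in 3T3Gli1-Luc cells. Compounds and a positive control were added 4 hr after plating, and cells were incubated a further 24 hr at 37 C before luminescence detection.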

[2] = biological target: Estrogen receptor beta (Homo sapiens) (UniProt Q92731); assay: qHTS assay to identify small molecule agonists of the estrogen receptor beta (ER-beta) signaling pathway (AID 1259377; active means well fitted activation curve with a large enough effect in the signal ratio in the repeat runs, not every such curve was filed as active; the % refers to the signal ratio)
Sequence of Estrogen receptor beta (Homo sapiens) (Q92731 whole entry, looked up): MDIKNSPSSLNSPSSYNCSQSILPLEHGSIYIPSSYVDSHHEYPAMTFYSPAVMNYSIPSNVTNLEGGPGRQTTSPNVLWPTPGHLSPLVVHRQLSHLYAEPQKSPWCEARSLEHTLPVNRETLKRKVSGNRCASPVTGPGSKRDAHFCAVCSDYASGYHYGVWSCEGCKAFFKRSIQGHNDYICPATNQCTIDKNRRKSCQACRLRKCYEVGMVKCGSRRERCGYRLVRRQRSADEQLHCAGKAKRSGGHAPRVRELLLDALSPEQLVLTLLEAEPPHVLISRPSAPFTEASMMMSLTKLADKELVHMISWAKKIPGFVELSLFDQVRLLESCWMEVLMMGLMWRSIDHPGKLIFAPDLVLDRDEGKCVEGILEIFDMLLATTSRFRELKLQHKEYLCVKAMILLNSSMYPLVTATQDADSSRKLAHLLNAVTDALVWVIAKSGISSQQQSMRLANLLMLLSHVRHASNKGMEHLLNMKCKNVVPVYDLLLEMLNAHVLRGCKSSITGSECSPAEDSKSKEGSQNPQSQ
Procedure, shortened: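 Ratiometric beta-lactamase FRET read-out came after 2 h substrate loading at room temperature. It followed 16 h compound treatment at 37C of GripTite HEK293T cells carrying a UAS-bla reporter, plated in 2% charcoal-stripped FBS medium.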

[3] = biological target: Estrogen receptor beta (Homo sapiens) (UniProt Q92731); assay: qHTS assay to identify small molecule antagonists of the estrogen receptor beta (ER-beta) signaling pathway (AID 1259378; active means well fitted inhibition curve with a large enough effect in the signal ratio in the repeat runs, not every such curve was filed as active; the % refers to the signal ratio)
Procedure, shortened: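 ER-beta-UAS-bla HEK293T (GripTite) cells in 2% charcoal-stripped FBS medium were preincubated 6 hr at 37C, dosed with compound, then stimulated with 1 nM E2 (final) for 16 hr; beta-lactamase reporter read by B/G FRET fluorescence after 2 hr substrate loading.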

[4] = qHTS assay to identify small molecule agonists of the androgen receptor (AR) signaling pathway in the presence of an antagonist - cell viability counter screen (AID 1259379);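 further: MDA-kb2 human breast cancer cells carrying an MMTV luciferase reporter; series mostly up to about 92 µM; nearly all actives have a fitted effect of over 25% in size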
Procedure, shortened: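 Seed MDA-kb2 at 3,000 cells/well; incubate 5 hr, 37C, 0% CO2. Add nilutamide to 3.0uM final, then pin compounds at 15 concentrations. Incubate 16 hr. Add CellTiter-Fluor at 15 hr, read fluorescence after 1 hr.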

[5] = qHTS assay to identify small molecule agonists of the estrogen receptor beta (ER-beta) signaling pathway - cell viability counter screen (AID 1259380); further: nearly all actives have a fitted effect of over 30% in size
Procedure, shortened: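 CellTiter-Glo read, 30 min RT, same wells as bla assay; cells ER-beta-UAS-bla HEK293T; 16 hr compound, 37C; medium 2% charcoal-stripped FBS.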

[6] = qHTS assay to identify small molecule antagonists of the estrogen receptor beta (ER-beta) signaling pathway - cell viability counter screen (AID 1259382); further: series mostly up to about 92 µM; nearly all actives have a fitted effect of over 55% in size
Procedure, shortened: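 In this multiplexed counter screen, cells were seeded at 2,000 per well in medium with 2% charcoal-stripped FBS and incubated 6 hr before compound and 1nM final E2 were added. Sixteen hours later, ATP-based luminescence reported viability.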

[7] = biological target: Estrogen receptor (Homo sapiens) (UniProt P03372); assay: qHTS assay to identify small molecule agonists of the estrogen receptor alpha (ER-alpha) signaling pathway in the presence of an antagonist (AID 1259383; calls by dose curve; further: top concentration of the series differs between compounds; nearly all actives have a fitted effect of over 15% in size)
Sequence of Estrogen receptor (Homo sapiens) (P03372 whole entry, looked up): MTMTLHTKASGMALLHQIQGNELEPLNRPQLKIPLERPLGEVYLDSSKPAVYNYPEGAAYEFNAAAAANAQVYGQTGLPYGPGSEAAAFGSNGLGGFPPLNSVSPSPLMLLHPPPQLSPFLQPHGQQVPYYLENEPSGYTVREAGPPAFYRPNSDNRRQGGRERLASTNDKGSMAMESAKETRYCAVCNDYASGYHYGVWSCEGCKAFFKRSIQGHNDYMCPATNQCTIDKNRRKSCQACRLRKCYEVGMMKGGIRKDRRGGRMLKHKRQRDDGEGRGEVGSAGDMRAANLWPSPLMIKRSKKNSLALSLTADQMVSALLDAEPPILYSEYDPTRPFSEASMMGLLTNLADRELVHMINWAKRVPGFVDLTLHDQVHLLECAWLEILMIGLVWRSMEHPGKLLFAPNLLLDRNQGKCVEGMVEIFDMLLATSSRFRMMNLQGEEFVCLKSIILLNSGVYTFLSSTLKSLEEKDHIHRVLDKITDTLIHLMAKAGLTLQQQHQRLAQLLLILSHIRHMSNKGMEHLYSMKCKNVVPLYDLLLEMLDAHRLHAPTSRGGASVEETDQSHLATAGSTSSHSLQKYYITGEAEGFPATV
Procedure, shortened: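 Stably transfected VM7Luc4E2 reporter cells, kept 5 days in charcoal-stripped serum, received ICI-182,780 at 10.0nM final before compound addition. Following 22hr incubation at 37C and 5% CO2, luciferase signal was read by luminescence.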

[8] = qHTS assay to identify small molecule agonists or antagonists of the thyroid stimulating hormone receptor (TSHR) signaling pathway - wild type cell line counter screen (AID 1259384; calls by dose curve)
Procedure, shortened: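 Wild-type HEK293 cells were plated 18 h at 37 C/5% CO2, pin-dosed with compound plus Ro20-1724 medium, held 30 min at room temperature, then given cAMP-d2 and anti-cAMP-cryptate; fluorescence was read after 1 h. Fifteen concentrations, triplicate.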

[9] = biological target: Thyrotropin receptor (Homo sapiens) (UniProt P16473); assay: qHTS assay to identify small molecule antagonists of the thyroid stimulating hormone receptor (TSHR) signaling pathway (AID 1259385; calls by dose curve; further: nearly all actives have a fitted effect of over 20% in size)
Sequence of Thyrotropin receptor (Homo sapiens) (P16473 whole entry, looked up): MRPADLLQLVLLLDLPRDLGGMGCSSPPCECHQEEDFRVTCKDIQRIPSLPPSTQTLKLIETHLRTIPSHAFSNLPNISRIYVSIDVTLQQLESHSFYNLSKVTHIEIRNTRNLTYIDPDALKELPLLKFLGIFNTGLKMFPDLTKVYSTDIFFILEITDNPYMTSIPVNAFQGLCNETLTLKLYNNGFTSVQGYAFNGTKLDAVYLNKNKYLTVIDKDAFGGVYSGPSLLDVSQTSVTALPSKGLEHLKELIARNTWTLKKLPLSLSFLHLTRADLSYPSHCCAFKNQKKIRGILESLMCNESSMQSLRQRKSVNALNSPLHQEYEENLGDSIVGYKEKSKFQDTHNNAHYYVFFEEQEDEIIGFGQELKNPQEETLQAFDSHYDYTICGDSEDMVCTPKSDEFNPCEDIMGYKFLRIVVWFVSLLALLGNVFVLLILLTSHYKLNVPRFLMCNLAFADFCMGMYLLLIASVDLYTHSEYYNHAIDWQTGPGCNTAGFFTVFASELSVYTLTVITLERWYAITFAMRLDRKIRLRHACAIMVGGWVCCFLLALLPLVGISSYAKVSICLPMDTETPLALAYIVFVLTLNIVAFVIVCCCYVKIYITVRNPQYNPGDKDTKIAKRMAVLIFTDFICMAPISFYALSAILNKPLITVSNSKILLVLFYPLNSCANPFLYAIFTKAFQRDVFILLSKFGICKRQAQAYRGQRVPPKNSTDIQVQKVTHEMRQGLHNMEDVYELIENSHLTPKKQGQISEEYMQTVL
Procedure, shortened: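 TSHR-HEK293 cells were plated and held 18 h at 37C/5% CO2, then given compound plus Ro20-1724 and stimulated with TSH at 1.5 ng/mL final. After 30 min at room temperature, cAMP was detected with cAMP-d2/anti-cAMP-cryptate (1 h) by fluorescence.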

[10] = biological target: Progesterone receptor (Homo sapiens) (UniProt P06401); assay: qHTS assay to identify small molecule agonists of the progesterone receptor (PR) signaling pathway (AID 1346784; calls by dose curve; further: nearly all actives have a fitted effect of over 30% in size)
Sequence of Progesterone receptor (Homo sapiens) (P06401 whole entry, looked up): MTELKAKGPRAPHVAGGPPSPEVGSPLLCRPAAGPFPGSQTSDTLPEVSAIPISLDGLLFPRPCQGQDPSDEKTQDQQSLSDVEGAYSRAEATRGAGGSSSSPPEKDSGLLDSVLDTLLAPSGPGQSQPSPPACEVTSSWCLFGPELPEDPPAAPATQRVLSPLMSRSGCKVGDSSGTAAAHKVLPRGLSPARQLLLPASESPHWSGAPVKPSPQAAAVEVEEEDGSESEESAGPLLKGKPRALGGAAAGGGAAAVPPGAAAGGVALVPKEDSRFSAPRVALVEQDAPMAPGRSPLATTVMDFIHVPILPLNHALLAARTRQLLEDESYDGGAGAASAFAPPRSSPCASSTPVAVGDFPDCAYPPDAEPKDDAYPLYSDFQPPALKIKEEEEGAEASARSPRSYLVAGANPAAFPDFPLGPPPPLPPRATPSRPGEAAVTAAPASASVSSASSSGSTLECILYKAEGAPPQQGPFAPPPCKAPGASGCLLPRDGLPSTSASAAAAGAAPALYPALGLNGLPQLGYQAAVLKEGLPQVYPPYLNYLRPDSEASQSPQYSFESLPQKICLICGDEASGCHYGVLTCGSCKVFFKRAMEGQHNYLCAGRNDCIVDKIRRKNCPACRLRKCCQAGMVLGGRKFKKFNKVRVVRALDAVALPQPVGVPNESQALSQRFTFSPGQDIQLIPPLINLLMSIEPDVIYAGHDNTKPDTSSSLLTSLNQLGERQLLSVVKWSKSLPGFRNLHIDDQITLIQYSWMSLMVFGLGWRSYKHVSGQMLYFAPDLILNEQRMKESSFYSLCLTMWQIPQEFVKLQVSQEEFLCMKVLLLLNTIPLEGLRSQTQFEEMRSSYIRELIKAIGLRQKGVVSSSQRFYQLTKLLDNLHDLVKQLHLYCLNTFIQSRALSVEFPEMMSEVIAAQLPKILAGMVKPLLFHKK
Procedure, shortened: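 Agonist qHTS: compounds pinned onto 3,000 PR-UAS-bla HEK 293T cells per well in charcoal-stripped serum medium, 16hr at 37C, then beta-lactamase activity measured by LiveBLAzer FRET fluorescence after 2 hours at room temperature.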

[11] = biological target: Progesterone receptor (Homo sapiens) (UniProt P06401); assay: qHTS assay to identify small molecule antagonists of the progesterone receptor (PR) signaling pathway (AID 1346795; active means well fitted inhibition curve with a large enough effect in the signal ratio in the repeat runs, not every such curve was filed as active; the % refers to the signal ratio)
Procedure, shortened: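 Antagonist mode with agonist R5020 at 1 nM final and 16 hr incubation at 37C. Reporter was beta-lactamase driven by UAS in HEK293T (PR-UAS-bla), 2% charcoal-stripped serum; signal from LiveBLAzer FRET substrate, 2 hr at room temperature.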

[12] = qHTS assay to identify small molecule antagonists of the progesterone receptor (PR) signaling pathway - cell viability counter screen (AID 1346798); further: series mostly up to about 92 µM; nearly all actives have a fitted effect of over 50% in size
Procedure, shortened: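 Cytotoxicity read as CellTiter-Glo luminescence (30 min, room temperature) in the same wells as the beta-lactamase readout. HEK293T PR-UAS-bla cells in charcoal-stripped 2% FBS received compound and R5020, then 16 h at 37C, 5% CO2.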

[13] = qHTS assay to identify small molecule antagonists of the TGF-beta/Smad signaling pathway - cell viability counter screen (AID 1346824); further: nearly all actives have a fitted effect of over 50% in size
Procedure, shortened: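 SBE-bla HEK 293T cells were plated overnight at 37 C, then given compounds in DMSO plus TGF-beta1 (added as 0.25 ng/mL solution) for 5 hr. After the bla read, CellTiter-Glo was added to the same wells and luminescence read after 30 min at room temperature.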

[14] = qHTS assay to identify small molecule agonists of the TGF-beta/Smad signaling pathway - cell viability counter screen (AID 1346829); further: top concentration of the series differs between compounds; nearly all actives have a fitted effect of over 45% in size
Procedure, shortened: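 Cytotoxicity counter screen: CellTiter-Glo luminescence (30 min, room temperature) measured in the SBE-bla HEK 293T reporter wells after 5 hr compound treatment at 37 C and the 2 hr substrate step.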

[15] = qHTS assay to identify small molecule agonists of the TGF-beta/Smad signaling pathway (AID 1346859; active means well fitted activation curve with a large enough effect in the signal ratio in the repeat runs, not every such curve was filed as active; the % refers to the signal ratio; further: series mostly up to about 77 µM)
Procedure, shortened: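 Fluorescence (ex 405 nm; em 460 and 530 nm) was read 2 h after LiveBLAzer FRET substrate at RT. The preceding compound treatment of overnight-plated SBE-bla HEK293T cells lasted 5 h at 37 C.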

[16] = biological target: Thyrotropin-releasing hormone receptor (Homo sapiens) (UniProt P34981); assay: qHTS assay to identify small molecule antagonists of the thyrotropin-releasing hormone receptor (TRHR) signaling pathway (AID 1346877; active means well fitted inhibition curve with a large enough effect in the repeat runs, not every such curve was filed as active; further: series mostly up to about 51 µM)
Sequence of Thyrotropin-releasing hormone receptor (Homo sapiens) (P34981 whole entry, looked up): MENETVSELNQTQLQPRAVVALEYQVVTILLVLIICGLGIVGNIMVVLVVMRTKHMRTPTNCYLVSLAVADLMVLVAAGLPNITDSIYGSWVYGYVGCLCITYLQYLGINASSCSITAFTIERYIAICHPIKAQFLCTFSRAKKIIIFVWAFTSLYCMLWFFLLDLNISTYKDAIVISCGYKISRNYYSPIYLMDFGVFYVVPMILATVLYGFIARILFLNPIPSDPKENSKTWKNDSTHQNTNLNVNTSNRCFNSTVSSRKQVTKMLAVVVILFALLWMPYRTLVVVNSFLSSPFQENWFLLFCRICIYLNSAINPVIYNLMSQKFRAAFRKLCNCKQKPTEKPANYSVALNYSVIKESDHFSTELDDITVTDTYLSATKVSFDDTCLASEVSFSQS
Procedure, shortened: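 Following an 18 h incubation at 37 °C and a 2 h calcium dye load, TRHR-HEK293 cells were exposed to compound (5 min, room temperature) and challenged with TRH, 1 nM final.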

[17] = qHTS assay to identify small molecule agonists of the estrogen receptor alpha (ER-alpha) signaling pathway in the presence of an antagonist - cell viability counter screen (AID 1259386);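 further: series mostly up to about 92 µM; cells exposed to compounds for 22 h at 37 °C before the viability read; nearly all actives have a fitted effect of over 30% in size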
Procedure, shortened: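 Viability counter screen using VM7Luc4E2 (full-length ER-alpha, four ERE-luciferase). The cells were treated with compounds alongside ICI-182,780 10.0nM for 22hr, and live-cell protease fluorescence was quantified with CellTiter-Fluor.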

[18] = qHTS assay to identify small molecule agonists of the progesterone receptor (PR) signaling pathway - cell viability counter screen (AID 1346799; calls by dose curve; further: nearly all actives have a fitted effect of over 45% in size)
Procedure, shortened: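 Cytotoxicity measured by CellTiter-Glo luminescence (30 min, RT) in the same wells as the PR beta-lactamase agonist read. Those HEK293T cells had 16 h compound treatment at 37 C in 2% charcoal-stripped FBS medium.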

[19] = biological target: Androgen receptor (Homo sapiens) (UniProt P10275); assay: qHTS assay to identify small molecule agonists of the androgen receptor (AR) signaling pathway in the presence of an antagonist (AID 1259381; calls by dose curve; further: nearly all actives have a fitted effect of over 15% in size)
Sequence of Androgen receptor (Homo sapiens) (P10275 whole entry, looked up): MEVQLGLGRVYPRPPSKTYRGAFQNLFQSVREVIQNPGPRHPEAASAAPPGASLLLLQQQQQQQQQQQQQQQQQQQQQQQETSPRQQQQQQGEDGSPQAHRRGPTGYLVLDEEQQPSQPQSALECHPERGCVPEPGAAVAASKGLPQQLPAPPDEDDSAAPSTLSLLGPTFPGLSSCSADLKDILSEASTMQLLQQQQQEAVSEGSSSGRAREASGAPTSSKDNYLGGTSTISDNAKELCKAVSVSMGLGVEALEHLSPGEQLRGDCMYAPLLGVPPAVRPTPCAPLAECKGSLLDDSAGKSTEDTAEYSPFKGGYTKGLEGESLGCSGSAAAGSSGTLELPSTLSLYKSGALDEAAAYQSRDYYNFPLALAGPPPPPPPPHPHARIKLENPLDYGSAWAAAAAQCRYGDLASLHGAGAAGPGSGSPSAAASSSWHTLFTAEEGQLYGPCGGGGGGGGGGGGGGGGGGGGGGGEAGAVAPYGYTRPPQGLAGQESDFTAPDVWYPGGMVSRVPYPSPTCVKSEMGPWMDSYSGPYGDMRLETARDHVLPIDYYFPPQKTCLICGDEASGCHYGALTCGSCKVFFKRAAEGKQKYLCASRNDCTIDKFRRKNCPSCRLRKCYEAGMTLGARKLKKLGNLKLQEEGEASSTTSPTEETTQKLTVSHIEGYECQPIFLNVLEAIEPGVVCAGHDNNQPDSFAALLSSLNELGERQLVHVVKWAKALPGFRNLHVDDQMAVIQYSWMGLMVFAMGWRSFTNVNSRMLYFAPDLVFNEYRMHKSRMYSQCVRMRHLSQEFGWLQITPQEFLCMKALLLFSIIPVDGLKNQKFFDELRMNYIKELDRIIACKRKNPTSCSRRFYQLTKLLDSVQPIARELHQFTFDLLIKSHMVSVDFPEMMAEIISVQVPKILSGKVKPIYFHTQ
Procedure, shortened: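 Test compounds at 15 concentrations were incubated for 16hr with MDA-kb2 reporter cells in presence of 3.0uM nilutamide (final). Signal: ONE-Glo luciferase luminescence.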

Measured: Potency

NNS(=O)(=O)c1ccc(Oc2ccc(S(=O)(=O)NN)cc2)cc1
not listed: [16] | [17] | [18] | [19]
inactive: all other assays above

O=C1CCC(C2CCCCC2)CC1
not listed: [7] | [17] | [18] | [19]
inactive: all other assays above

O=S(=O)(O)C(F)(F)F
not listed: [11] | [12] | [19]
inactive: all other assays above

CCN1CC(CCN2CCOCC2)C(c2ccccc2)(c2ccccc2)C1=O (centres undefined)
not listed: [7] | [16] | [17] | [19]
inactive: all other assays above

CCN(CC)CC1CCCCN1CC(=O)N1c2ccccc2C(=O)Nc2cccnc21 (centres undefined)
not listed: [19]
inactive: all other assays above

COc1cc(N)c(Cl)cc1C(=O)NC1CCN(Cc2ccccc2)CC1
not listed: [4] | [5] | [8] | [9] | [16] | [17] | [18] | [19]
inactive: all other assays above

Cc1ccsc1C(=CCCN1CCC[C@@H](C(=O)O)C1)c1sccc1C
not listed: [14] | [16]
inactive: all other assays above

O=C(CCCl)NCc1ccccc1
not listed: [8] | [19]
inactive: all other assays above
